Source: PubChem BioAssay
The list is not random: actives were taken first. Their share in the collection is about 5.4%.
AHR act: activates the human aryl hydrocarbon receptor; activation, % at 5 µM; AHR-responsive luciferase reporter cells, luminescence; AID 2796; 2.5% of 320,000 active; P35869; in the data active = activation above about 47%;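 also: 0% = vehicle wells and 100% = reference agonist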
Target sequence (P35869 whole entry, looked up): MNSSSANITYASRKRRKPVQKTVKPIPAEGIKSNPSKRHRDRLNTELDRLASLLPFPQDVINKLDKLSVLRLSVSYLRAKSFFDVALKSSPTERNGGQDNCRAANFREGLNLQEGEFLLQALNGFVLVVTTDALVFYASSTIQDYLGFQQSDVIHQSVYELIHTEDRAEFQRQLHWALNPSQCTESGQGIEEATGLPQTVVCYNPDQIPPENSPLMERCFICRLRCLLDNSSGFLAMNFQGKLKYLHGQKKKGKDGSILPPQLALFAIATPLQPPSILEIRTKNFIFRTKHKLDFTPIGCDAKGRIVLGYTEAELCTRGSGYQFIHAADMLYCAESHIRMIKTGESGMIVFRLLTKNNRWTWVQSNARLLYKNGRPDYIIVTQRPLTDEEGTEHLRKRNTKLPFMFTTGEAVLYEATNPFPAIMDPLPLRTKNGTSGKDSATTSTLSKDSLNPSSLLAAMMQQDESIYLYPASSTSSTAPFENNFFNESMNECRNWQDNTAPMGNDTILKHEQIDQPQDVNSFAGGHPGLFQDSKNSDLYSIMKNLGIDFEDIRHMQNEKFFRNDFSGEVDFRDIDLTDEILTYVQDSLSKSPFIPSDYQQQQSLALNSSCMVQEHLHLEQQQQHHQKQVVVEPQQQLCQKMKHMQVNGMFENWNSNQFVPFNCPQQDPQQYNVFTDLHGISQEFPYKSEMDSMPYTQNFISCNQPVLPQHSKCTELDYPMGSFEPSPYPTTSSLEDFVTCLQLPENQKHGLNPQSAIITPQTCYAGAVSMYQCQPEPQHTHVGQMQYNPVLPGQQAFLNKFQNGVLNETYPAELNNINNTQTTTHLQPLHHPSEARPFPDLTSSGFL
HSF1 inhib: HSF1 inhibition. NIH3T3-HGL HSE-luciferase, MG132-induced, luminescence 8 h; hits give low values. activity change, negative = inhibition, % at 7.5 µM (by protocol). 0.77% of 300,000 active. AID 2098;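 active = more than half of replicate wells show activity change below -50%, luminescence cut by over half; inconclusive = some wells, but at most half, below -50%; inactive = no replicate well below -50%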;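 also: luciferase reports HSF-1 transcriptional activity via heat shock element; 0% = median of DMSO wells and -100% = zero luminescence signal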
DAX1 inh: inhibits human nuclear receptor DAX1; P51843; AID 504766; inhibition, % at 6.75 µM; 0.99% of 340,000 active; HEK293 Gal4-DAX1 luciferase reporter, luminescence;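 active = inhibition above the mean over all tested compounds plus 3 SD, cut at about 4.2% in these data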;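 also: 0% = DAX1-transfected cells with DMSO and 100% = empty-vector control cells with DMSO; inhibition shows as a rise in luminescence from relieved DAX1 repression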
GAA850 FXN act: increases GAA850 frataxin promoter reporter activity. 0.56% of 360,000 active. AID 540364. HEK293 lucGAA850 FXN promoter luciferase reporter, 24 h; percent of 10 µM SAHA response. activation, % at 6 µM;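 active = activation above the average of all compounds screened plus 3 SD, cutoff fixed separately per campaign, cut at about 7.5% in these data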;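 also: 0% = DMSO wells and 100% = 10 µM SAHA wells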
HSF-1 act: increases HSF-1 driven luciferase reporter signal | NIH3T3-HGL HSF-1 luciferase reporter, MG132, 8 h; 100% = twice DMSO control signal | activation, % at 9 µM | 1.7% of 300,000 active | AID 504408;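 active = mean replicate activation of at least 50% with a set share of replicates each reaching 50%; inconclusive = only one of those two conditions met; inactive = mean below 50% and too few replicates reaching it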;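 also: 0% = median of the neutral control wells and 100% = twice that signal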
AHR act cf: human AHR activation, confirmation; activation, % at 9 µM; human cells, AHR-responsive luciferase reporter, luminescence; 87% of 2,300 active; shares compounds with AHR act; in the data active = activation above about 49%;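 also: HepG2 hepatoma cells carrying a DRE-driven firefly luciferase reporter; 0% = vehicle wells and 100% = reference agonist wells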
PXR counter: PXR activation, counter-screen for AHR activators. shares compounds with AHR act. cell-based PXR reporter, luciferase luminescence. activation, % at 11.6 µM. 88% of 2,300 active. AID 434939; in the data active = activation above about 11%;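 also: human hepatoma DPX-2 cells expressing full-length human PXR; 0% = DMSO and 100% = reference agonist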
* hit, by the source's call; ? = inconclusive; · = no result given.

SMILES | AHR act | HSF1 inhib | DAX1 inh | GAA850 FXN act | HSF-1 act | AHR act cf | PXR counter
O=C(O)c1ccccc1Nc1cc(Cl)c2nonc2c1[N+](=O)[O-] | 2.1 | 5.7 | 0.1 | 0.1 | 12.8 | · | ·
Cc1c(C(=O)O/N=C(\N)c2ccccn2)cccc1[N+](=O)[O-] | 97.0* | 16.1 | 2.4 | 0.6 | 32.7 | 92.0* | 11.6*
Cc1nc2sc(-c3ccccc3)nn2c(=O)c1Br | -1.5 | 24.2 | 0.5 | 4.3 | ? | · | ·
O=C(Nc1ccccc1N1CCCC1)C1=COCCO1 | 4.3 | · | 0.6 | -0.1 | · | · | ·
Cc1ccc(Nc2ccc(-n3ccnc3)nn2)cc1C | 90.9* | 9.3 | 2.3 | 0.1 | 36.9 | 47.7* | -0.7
CCN(C(=O)CSc1nc2ccccc2c(=O)n1CCOC)C1CCS(=O)(=O)C1 (stereo unspecified) | 0.3 | -2.0 | 0.0 | 0.2 | 7.9 | · | ·
COc1ccccc1C(=O)Nc1ccc(N2CCCCC2)cc1 | 87.6* | 21.8 | 3.3 | 3.2 | 49.7 | 99.2* | ·
O=C(CN1CCN(C(=O)CNC(=O)c2ccc(N3CCCC3=O)cc2)CC1)Nc1cccc(F)c1 | · | · | 0.3 | 0.8 | · | · | ·
Cn1cc(C(=O)N/N=C/C(Br)=C\c2ccccc2)ccc1=O | 111.9* | 65.1 | -1.1 | 5.0 | 87.1* | 76.7* | 11.0*
O=C(CN1C(=O)NC2(CCCCCC2)C1=O)c1ccc(Cl)s1 | 4.8 | 3.5 | 0.1 | 0.5 | 20.2 | · | ·
Cc1ccc(NC(=O)c2ncn(CC(=O)NCc3ccc4c(c3)OCO4)n2)cc1C | · | · | 1.2 | 4.2 | · | · | ·
NC(=O)c1cc2ccccc2o/c1=N\NC(=O)c1ccncc1 | 126.8* | -4.4 | 1.0 | 0.4 | -6.9 | 137.0* | 15.5*
Cc1cccc(C(=O)Nc2cccc(C(=O)N/N=C/c3ccncc3)c2)c1 | 16.7 | 6.8 | -1.1 | 2.1 | 5.0 | · | ·
COc1ccc(OC)c(NC(=O)c2ccc3c(c2)OCO3)c1 | 111.6* | -2.0 | 1.5 | 1.4 | 10.7 | 101.8* | 22.4*
COc1ccc(-c2[nH]c(-c3ccccc3)nc2SCC(=O)NCc2ccco2)cc1OC | 121.1* | 4.4 | -0.4 | -3.2 | -1.0 | 68.2* | 75.1*
Cn1c2c(c(=O)n(C)c1=O)C(CC(=O)Nc1ccccc1F)C(=O)N2 (stereo unspecified) | 0.9 | -0.3 | · | 1.9 | 1.4 | · | ·
Cc1cc(C(=O)c2ccccc2)c(NC(=O)CCl)s1 | 1.9 | 20.7 | 0.1 | -3.9 | 49.5 | · | ·
c1ccc(-c2nc3ccccc3c3nncn23)cc1 | 96.9* | -59.2* | -0.2 | 3.5 | -69.8 | 123.1* | 19.7*
COCc1nnc(NC(=O)COc2ccc3c(c2)OCO3)s1 | 10.0 | 5.3 | 1.3 | -0.7 | 22.4 | · | ·
CNc1nc(N)c([N+](=O)[O-])c(Nc2ccccc2OC)n1 | 106.8* | 6.0 | -0.6 | 2.1 | 32.3 | 92.7* | 17.7*
CN1CCN(C(=O)C2Cc3c(-c4cccc(F)c4)ccnc3O2)CC1 (stereo unspecified) | · | · | · | 1.5 | · | · | ·
COc1ccccc1NC(=O)C(=N\O)/C(C)=N/O | 88.7* | -5.9 | 1.5 | 2.5 | 10.0 | 115.7* | 25.2*
CCn1nc(NC(=O)C(C)(C)C)c2cc3cccc(C)c3nc21 | 84.5* | -0.4 | -1.0 | -0.4 | 5.7 | 88.8* | 138.9*
Cc1cc(=O)cc(C)n1-c1ccc(F)cc1F | -0.5 | -6.3 | 2.0 | -0.8 | -13.3 | · | ·
CN(C(=O)c1ccco1)c1nnc(C23CC4CC(CC(C4)C2)C3)s1 | -0.7 | 15.5 | 2.0 | 3.1 | 21.5 | · | ·
SMILES | AHR act | HSF1 inhib | DAX1 inh | GAA850 FXN act | HSF-1 act | AHR act cf | PXR counter
Cc1cc(N)ccc1N=Nc1c(C)n(C)n(-c2ccccc2)c1=O | 87.4* | -0.3 | 1.6 | 4.9 | 7.5 | 118.8* | 24.9*
COc1ccc(OC)c(Nc2nc(NCCO)c3ccccc3n2)c1 | 88.5* | -2.3 | -0.8 | -0.4 | 1.2 | 85.5* | 34.8*
COc1ccc(CCn2c(C)nc3c(c(=O)c4ccccc4n3C)c2=O)cc1 | 29.2 | -1.4 | -0.9 | -3.4 | 4.7 | · | ·
COc1ccc(Br)c(Cn2c(C)c(C(=O)NCc3ccc4c(c3)OCCO4)sc2=O)c1 | · | · | · | -1.4 | · | · | ·
Cc1sc(NC(=O)c2ccc(Cl)s2)c(C(N)=O)c1C | 97.7* | 24.5 | 4.6* | 4.4 | 30.0 | 123.3* | 24.3*
COc1cc(/C=N/N2C(C)CCCC2C)cc(Br)c1O (stereo unspecified) | 0.6 | -1.4 | 0.1 | 1.5 | -5.7 | · | ·
N/C(=N\OC(=O)c1ccc(Cl)cc1[N+](=O)[O-])c1ccccn1 | 146.2* | 1.4 | 3.3 | 2.5 | -2.0 | 53.2* | 13.4*
CC1(C)NC(=O)N(CC(=O)OCC(=O)c2ccc(Br)s2)C1=O | 1.5 | · | 1.5 | -2.2 | · | · | ·
Cc1cccc(N2C(=O)CN=C2Nc2nc(C)cc(C)n2)c1 | 92.2* | 0.7 | 1.1 | 0.1 | 33.3 | 82.1* | 25.0*
Cc1ccc2oc(-c3cccc(N)c3)nc2c1 | 110.1* | 29.4 | 0.2 | 3.9 | 70.2* | 106.7* | 10.1*
O=C(NN=C1CCCC1)c1ccccc1OCCOc1ccccc1 | 30.7 | -4.6 | 0.9 | 3.9 | 4.6 | · | ·
O=C(Nc1ccccc1C(=O)N/N=C/c1ccco1)c1ccc(F)cc1 | 200.4* | -1.9 | 0.0 | 0.0 | 14.1 | 111.4* | 12.3*
CCCOc1ccc(-c2nc(SCc3ccccc3)[nH]c(=O)c2C#N)cc1OC | 1.0 | -3.1 | 0.9 | 2.8 | -1.6 | · | ·
O=C(c1cc(S(=O)(=O)N2CCOCC2)ccc1Cl)N1CCc2ccccc2C1 | 0.5 | -6.8 | -0.2 | 2.0 | 4.5 | · | ·
CC1CN(S(=O)(=O)c2cccc(C(=O)Nc3ccccc3N3CCCC3)c2)CC(C)O1 (stereo unspecified) | 0.4 | 2.1 | -3.8 | -2.8 | -5.7 | · | ·
Cn1cc(C(=O)N/N=C/C(Br)=C/c2ccccc2)ccc1=O | 116.3* | 61.7 | 0.0 | 6.4 | 89.6* | 143.4* | 10.9*
N#CCC(=O)Nc1ccc(C(=O)OCC(=O)Nc2ccc3ccccc3c2)cc1 | 9.0 | · | -0.9 | 0.3 | · | · | ·
Cc1c(/C=N/NC(=O)COc2ccccc2[N+](=O)[O-])c2ccccc2n1C | 81.2* | -2.7 | -0.8 | 1.2 | 8.4 | 95.4* | 100.5*
Cc1ccc(C)c(OCCSc2nnc(-c3cccnc3)n2N)c1 | 94.3* | 2.7 | 0.9 | -1.8 | -1.2 | 66.2* | 29.9*
Cn1c(=O)c([N+](=O)[O-])c(NCCCn2ccnc2)c2ccccc21 | 79.8* | -3.0 | 0.9 | -0.9 | 2.1 | 110.1* | 27.3*
CC(C)=NNc1nc(-c2ccccc2)cs1 | 101.9* | -2.3 | 1.8 | 0.9 | 0.9 | 107.2* | 14.8*
COc1ccccc1NC(=O)c1ccc2c(c1)nnn2C | 94.9* | 1.4 | 0.3 | 3.3 | 10.3 | 74.2* | ·
Brc1ccccc1/C=N/Nc1ccc2ccccc2n1 | 93.7* | 8.6 | 1.6 | 4.2 | 15.8 | 131.1* | 14.5*
Cn1cc(/C=N\NC(=O)C2COc3ccccc3O2)c2ccccc21 (stereo unspecified) | 96.8* | -4.2 | · | · | -6.2 | 70.8* | 11.7*
